Source: PubChem BioAssay (NCI)
This is part of a sample that, as a whole, favours compounds with a hit. Of some 83,000 tested, about 20% had one in any assay.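 Activity criterion: percent growth below 10, measured after cells in 96-well plates were exposed to a single compound concentration for 48 hours.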 Calls of active or inactive are those of the source.

Legend:
Test in all cases: NCI-60 one-dose screen, 48 h (100 = growth as untreated, 0 = no growth, -100 = all killed)
[1] = test system: SR leukemia; details: 10 µM
[2] = test system: RPMI-8226 leukemia; details: 10 µM
[3] = test system: OVCAR-8 ovarian; details: 10 µM
[4] = test system: OVCAR-5 ovarian; details: 10 µM
[5] = test system: OVCAR-4 ovarian; details: 10 µM
[6] = test system: SK-OV-3 ovarian; details: 10 µM
[7] = test system: IGROV1 ovarian; details: 10 µM
[8] = test system: OVCAR-3 ovarian; details: 10 µM
[9] = test system: HS 578T breast; details: 10 µM
[10] = test system: NCI/ADR-RES ovarian; details: 10 µM
[11] = test system: T-47D breast; details: 10 µM
[12] = test system: MDA-MB-435 melanoma; details: 10 µM
[13] = test system: MCF7 breast; details: 10 µM unless noted
[14] = test system: HCT-116 colon; details: 10 µM
[15] = test system: HCC-2998 colon; details: 10 µM
[16] = test system: KM12 colon; details: 10 µM
[17] = test system: BT-549 breast; details: 10 µM
[18] = test system: SW-620 colon; details: 10 µM

Measured: growth

NC(C(=O)O)c1ccc([N+](=O)[O-])cc1 (stereo unspecified)
inactive: [1] 113% | [2] 116% | [3] 112% | [4] 92.2% | [5] 107% | [6] 96.4% | [7] 109% | [8] 107% | [9] 117% | [10] 105% | [11] 99.3% | [12] 111% | [13] 95.3% | [14] 105% | [15] 111% | [16] 99.4%

Nc1ccc(C(=O)c2ccc(N)c(Br)c2)cc1Br
inactive: [1] 26.1% | [2] 30.5% | [3] 26.4% | [4] 40% | [5] 49.1% | [7] 32.8% | [11] 43.5% | [17] 56.4% | [18] 21.2% | [13] 13.2% | [14] 14.8% | [15] 14.1%
active: [6] 8.33% | [9] -14.8% | [10] 0.17% | [12] -3.36%

COc1cccc(O)c1O
inactive: [1] 29.9% | [2] 89.2% | [3] 86.2% | [4] 101% | [5] 96.3% | [6] 76.9% | [7] 96.4% | [10] 85.6% | [11] 84.1% | [17] 82.3% | [18] 42.6% | [13] 20.2% | [15] 99.8% | [16] 52.6%
active: [8] 6.36% | [12] 6.89%

O=C(O)c1ccccc1NCc1ccco1
inactive: [1] 87.8% | [2] 79.1% | [3] 94.2% | [4] 93.1% | [5] 99.1% | [6] 109% | [8] 111% | [9] 107% | [10] 94.5% | [11] 103% | [17] 101% | [12] 119% | [18] 102% | [13] 97.4% | [14] 105% | [15] 80.9% | [16] 117%

O=c1cc2oc3cc(O)c(O)cc3c(-c3ccccc3O)c-2cc1O
inactive: [1] 82.7% | [2] 12.1% | [3] 75.1% | [4] 94.8% | [5] 70.1% | [6] 57.4% | [7] 63.9% | [10] 78.4% | [11] 70.8% | [17] 77.7% | [12] 68.9% | [18] 89.3% | [13] 75.8% | [14] 59.2% | [15] 94.7% | [16] 92.7%

O=[N+]([O-])c1ccc(N=Nc2ccc(O)c3ccccc23)cc1
active: [8] -0.85% | [9] 1.22% | [11] 9.85%
inactive: [1] 19.4% | [2] 28.5% | [3] 10.6% | [4] 124% | [5] 40.1% | [6] 92% | [7] 38.1% | [10] 28.1% | [12] 52.7% | [18] 34% | [13] 19.5% | [16] 33.1%

COc1nc(N)nc2c1ncn2C1OC(CO)CC1O (stereo unspecified)
inactive: [1] 115% | [2] 92% | [3] 101% | [4] 100% | [5] 120% | [6] 98.5% | [7] 112% | [8] 118% | [9] 117% | [10] 107% | [17] 94.3% | [12] 105% | [18] 108% | [13] 100% | [14] 98.8% | [15] 105% | [16] 103%

Cc1ccc(C(=O)N/N=C/c2ccc3c(c2)OCO3)cc1
inactive: [1] 78% | [2] 94.3% | [3] 102% | [4] 103% | [5] 99.5% | [6] 93.4% | [7] 105% | [8] 116% | [9] 115% | [10] 91.3% | [11] 94.7% | [12] 92.7% | [18] 106% | [13] 103% | [16] 82.1%

C=CC(O)CCC (stereo unspecified)
inactive: [1] 92.4% | [2] 103% | [3] 101% | [4] 103% | [5] 95.6% | [6] 108% | [7] 121% | [8] 113% | [9] 110% | [10] 103% | [11] 113% | [12] 90.4% | [18] 101% | [14] 112% | [15] 113% | [16] 109%

C=CCc1cc(C(C)=O)cc(OC)c1O
inactive: [1] 113% | [2] 122% | [3] 101% | [4] 101% | [5] 107% | [6] 113% | [8] 106% | [9] 102% | [10] 107% | [11] 118% | [17] 97.2% | [12] 113% | [18] 95.9% | [13] 106% | [14] 102% | [15] 96.3% | [16] 96.6%

CCN1C(=O)/C(=C/C=C/N(C)c2ccccc2)SC1=S
inactive: [1] 73.4% | [2] 86.8% | [3] 69.2% | [4] 102% | [6] 41.3% | [8] 81.4% | [9] 58.6% | [10] 81.5% | [11] 79.8% | [17] 80.5% | [12] 93.9% | [18] 106% | [13] 88.6% | [14] 95.1% | [16] 106%

O=C1OC[C@H]2[C@H](c3ccc(O)c(O)c3)c3cc(O)c(O)cc3C[C@H]12
inactive: [1] 330% | [2] 167% | [3] 127% | [4] 100% | [5] 110% | [6] 135% | [9] 111% | [11] 131% | [17] 134% | [12] 121% | [18] 107% | [13] 121% | [14] 103% | [16] 112%
active: [10] -28.4%

CC(=O)OC(C(=O)O)c1ccccc1 (stereo unspecified)
inactive: [1] 104% | [2] 88.2% | [3] 102% | [4] 105% | [5] 118% | [6] 117% | [8] 120% | [10] 108% | [11] 118% | [17] 122% | [12] 105% | [14] 108% | [15] 96.3% | [16] 106%

CC(C)(O)C#CC#CC(C)(C)O
inactive: [1] 97.9% | [2] 92.1% | [3] 99.2% | [4] 97.8% | [5] 104% | [7] 102% | [9] 100% | [10] 96.9% | [17] 93.7% | [12] 103% | [18] 104% | [13] 101% | [14] 96.5% | [15] 96.4% | [16] 108%

COc1ccc(NC(=O)CCl)cc1
inactive: [1] 56.3% | [2] 55.8% | [3] 80.8% | [4] 68.2% | [6] 87.7% | [7] 59% | [10] 77% | [11] 62.7% | [17] 66.3% | [12] 87% | [18] 98.3% | [13] 64.4% | [14] 53.5% | [15] 99.6% | [16] 85.5%

N#CC1(Nc2ccc3c4c(cccc24)CC3)CCCCC1
inactive: [1] 75.4% | [2] 77% | [3] 99.6% | [4] 110% | [7] 88.3% | [8] 111% | [9] 97.2% | [10] 103% | [11] 54.9% | [17] 96.3% | [12] 99% | [18] 110% | [13] 15.4% | [14] 108% | [15] 116% | [16] 90.1%

CC[N+](C)(CC)CCO
inactive: [1] 104% | [2] 102% | [3] 94.3% | [4] 100% | [6] 103% | [7] 104% | [8] 108% | [9] 107% | [10] 105% | [11] 93.4% | [17] 99.9% | [12] 100% | [18] 100% | [14] 105% | [15] 102% | [16] 110%

CCOC(=O)C/C(C)=N\O
inactive: [1] 104% | [2] 104% | [3] 109% | [4] 106% | [6] 103% | [7] 101% | [8] 99.9% | [9] 101% | [10] 96.6% | [11] 98.3% | [17] 97.1% | [12] 107% | [18] 101% | [13] 101% | [14] 103% | [15] 101% | [16] 104%

O=C(N/N=C\c1cc(Br)cc(Br)c1O)N/N=C/c1cc(Br)cc(Br)c1O
active: [1] -18.4%
inactive: [2] 19.3% | [3] 55.5% | [4] 64.6% | [5] 43.4% | [6] 79.7% | [8] 12.1% | [9] 60.6% | [10] 35.6% | [11] 62.3% | [12] 66.9% | [18] 56.3% | [13] 52.1% | [14] 31.2% | [16] 66.7%

O=C(c1ccc(O)cc1)c1ccc(O)cc1
inactive: [1] 88.7% | [2] 107% | [3] 99.9% | [4] 105% | [6] 114% | [7] 108% | [8] 111% | [9] 107% | [10] 110% | [11] 113% | [17] 122% | [12] 105% | [18] 113% | [13] 113% | [14] 95% | [15] 105% | [16] 100%
